Test results from PubChem BioAssay (NCI).
The panel holds about 83,000 compounds, 20% with a hit somewhere; the sample as a whole holds those more often.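 The test compound was applied at a single concentration to cells in 96-well plates for 48 hours, and percent growth was recorded.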 Unmarked numbers belong to inactive results. Active and inactive are the calls of the source. How the source made its calls: active means growth percent below 10; inactive means the rest.

Columns and labels:
Test in all cases: NCI-60 one-dose screen, 48 h (100 = growth as untreated, 0 = no growth, -100 = all killed)
Details in all cases: 10 µM unless noted
[1] = test system: NCI-H23 lung
[2] = test system: NCI-H226 lung
[3] = test system: NCI-H322M lung
[4] = test system: HOP-62 NSCLC
[5] = test system: NCI-H460 lung
[6] = test system: HOP-92 NSCLC
[7] = test system: NCI-H522 lung
[8] = test system: A549/ATCC NSCLC
[9] = test system: 786-0 renal
[10] = test system: COLO 205 colon

SMILES | growth [1] | growth [2] | growth [3] | growth [4] | growth [5] | growth [6] | growth [7] | growth [8] | growth [9] | growth [10]
CO[C@H]1/C=C/O[C@@]2(C)Oc3c(C)c(O)c4c(c3C2=O)C(=O)C(/C=N/N(c2ccccc2)c2ccccc2)=C(NC(=O)/C(C)=C\C=C\[C@H](C)[C@H](O)[C@@H](C)[C@@H](O)[C@@H](C)[C@H](OC(C)=O)[C@@H]1C)C4=O | 5.83% (active) | 18.4% | 22.2% | -76.7% (active) | -50.7% (active) | -48.6% (active) | -24% (active) | 3.7% (active) | 3.91% (active) | -60.3% (active)
COc1ccc(/C(C)=C(\c2ccc(Cl)cc2)c2ccc(OCCCN(C)C)cc2)cc1F | 78.1% | 98% | 67.6% | 52.8% | -3.98% (active) | 92% | 77% | 57.2% | 62.2% | 7.6% (active)
Cc1ccc(O)c(C(=O)c2ccccc2Cl)c1 | 94.3% | 100% | 109% | 98.3% | 109% | 112% | 102% | 104% | 99.1% | 138%
O=C(O)C1C[C@](O)(c2ccc(F)cc2)[C@@H](c2ccc(F)cc2)O1 (stereo not given in full) | 91.4% | 122% | 121% | 90.3% | 101% | 78.2% | 91.5% | 112% | 95.6% | 110%
NS(=O)(=O)c1cnccc1-n1ccc(=O)c(S(N)(=O)=O)c1 | 91.4% | 84.1% | 94.2% | 85.6% | 109% | 80.9% | 9.19% (active) | 33.9% | 97.5% | 94.4%
CCOC(=O)c1ccc(-c2ccc3cc(OC)ccc3c2)nc1C | 93% | 116% | 90.3% | 107% | 103% | 104% | 72.7% | 95.4% | 85.7% | 105%
COc1ccc(/C=C2\COc3ccc(O)cc3C2=O)c(OC)c1 | 83.4% | 104% | 86.5% | 56.3% | 40.6% | 79.5% | 39.1% | 51.6% | 91.2% | 108%
COC1(CC[C@@H](C)COC2OC(CO)C(O)C(O)C2O)O[C@H]2C[C@H]3[C@@H]4CC=C5C[C@@H](OC6OC(CO)C(OC7OC(C)C(O)C(O)C7O)C(O)C6OC6OC(C)C(O)C(O)C6O)CC[C@]5(C)[C@H]4CC[C@]3(C)[C@H]2[C@@H]1C (stereo not given in full) | -63% (active) | -57.2% (active) | -85.2% (active) | -83% (active) | -90.2% (active) | -62% (active) | -60.9% (active) | -64.7% (active) | -94.3% (active) | -12.2% (active)
Clc1ccc(-c2cn(-c3ccccc3)c(-c3ccccc3)n2)cc1 | 85.2% | 80.9% | 95.9% | 76.9% | 104% | 68.7% | 55.2% | 71.3% | 81.3% | 107%
C=CCO[C@H]1CO[C@H]2[C@@H]1OC[C@@H]2Oc1ccc(Nc2ccnc(Nc3ccc(O[C@H]4CO[C@H]5[C@@H]4OC[C@@H]5OCC=C)c(Cl)c3)n2)cc1Cl | -47.8% (active) | 86.7% | -56.6% (active) | -25.5% (active) | -74% (active) | 83.3% | -29.9% (active) | -60.7% (active) | -88.2% (active) | 29.2%
